Consider ten compounds from PubChem BioAssay (NCI).

This is part of a sample that, as a whole, favours compounds with a hit. Of some 83,000 tested, about 20% had one in any assay.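 Treatment: one concentration, 48 hours, 96-well format. Scoring: percent growth, with anything below 10 considered active.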 Unmarked numbers belong to inactive results. The source made the active and inactive calls.

What all share (assay): NCI-60 one-dose screen, 48 h (100 = growth as untreated, 0 = no growth, -100 = all killed)
What all share (details): 10 µM unless noted

Assay [1] relates to SR leukemia.
The subject of assay [2] is RPMI-8226 leukemia.
Assay [3] has as its system OVCAR-8 ovarian.
Assay [4] relates to OVCAR-4 ovarian.
The subject of assay [5] is SK-OV-3 ovarian.
Assay [6] has as its system IGROV1 ovarian.
Assay [7] has as its system OVCAR-3 ovarian.
In assay [8] the test system is HS 578T breast.
In assay [9] the test system is NCI/ADR-RES ovarian.
In assay [10] the test system is T-47D breast.
Assay [11] deals with MDA-MB-435 melanoma.
For assay [12], the system named is SW-620 colon.
In assay [13] the test system is MCF7 breast.
Assay [14] concerns HCT-116 colon.
Assay [15] relates to HCC-2998 colon.
For assay [16], the system named is KM12 colon.
Assay [17] deals with BT-549 breast.
Assay [18] has as its system OVCAR-5 ovarian.

For the compound `CCCCN(CCCC)CC(O)CN(CC)CC` (configuration not stated), the growth in assay [1] is 97%; in [2], 97.4%; in [3], 104%; in assay [4], 97%; in assay [5] it was 99%; in [6], 100%. The growth in assay [7] was 113%; in assay [8], 120%; in [9] it was 105%; in assay [10], 97.6%; in assay [11] it was 92.2%; in assay [12], 99.3%. Besides, the growth was 96% in [13], 97% in [14], 102% in assay [15] and 108% in assay [16].

As for `O=C(N/N=C\c1ccc(Cl)cc1)C(=O)N/N=C\c1ccc(Cl)cc1`, the growth is 90.7% in [1]; 95.7% in assay [2]; 102% in [3]; 92.4% in [5]; 88.7% in [6]; 123% in assay [7]. Moreover, the growth in assay [9] was 104%; in [10] it was 99.2%; in assay [17] it was 95.4%; in assay [11], 108%; in assay [12], 113%; in [13] it was 96.5%. Besides, the growth in assay [14] was 106%; in assay [15] it was 110%; in assay [16], 106%.

For the compound `N#Cc1c2ncccc2c2nnc3cc(Cl)c(Cl)cc3n12`, the growth in assay [1] is 70.2%; in assay [3], 87.6%; in assay [18], 90.1%; in [4], 108%; in assay [5], 104%; in [6], 72.9%. The growth is 70.2% in assay [7]; 99.8% in assay [9]; 60.4% in [10]; 106% in assay [11]; 78.7% in [12]; 38.9% in [13]. Also, the results for the growth in [14], in assay [15] and in assay [16] were 78.7%, 75.6% and 89%, respectively.

For the compound `COc1cc(-c2nc3c(c(C)nc4c3nnn4-c3ccccc3)c(=O)o2)cc(OC)c1OC`, the growth in assay [1] is 108%; in [2], 105%; in assay [3] it was 107%; in assay [4], 114%; in assay [5], 115%; in assay [6], 112%. For the same compound, the growth in assay [7] was 116%; in assay [8], 103%; in assay [9], 115%; in assay [17] it was 105%; in [11], 106%; in assay [12], 107%. Further, the growth in [13] was 97.5%; in [14], 99.3%; in assay [15], 130%; in assay [16], 110%.

For the compound `CC([C@H]1CC=C2C3CCC4=C[C@@H](N(C)C)CC[C@]4(C)C3CC[C@@]21C)N(C)C` (some centres not stated), the growth was 71.5% in assay [1]; 85.3% in assay [3]; 86.3% in assay [18]; 8.25% (active) in assay [4]; 80.3% in assay [5]; 50.8% in assay [6]. The growth is 42% in [7]; 61% in assay [8]; 68.8% in assay [9]; 29.1% in assay [10]; 90.5% in assay [17]; -67.5% (active) in assay [11]. The growth is 9.89% (active) in [12]; 34.9% in assay [13]; -57% (active) in [14]; 49.6% in [15]; 30.6% in [16].

Turning to `CCCCCCCCCC[N+](C)(C)C`, the growth in [1] was 20.2%; in assay [2], 1.86% (active); in assay [3] it was 18.3%; in [4], 23%; in assay [5], 56.2%; in [6], -37.8% (active). Moreover, the growth in [7] was 5.8% (active); in [8], 26.5%; in assay [9], 94.4%; in assay [10], 27.3%; in assay [17] it was 46.7%; in [11] it was 32.6%. Besides, the growth in assay [12] is 19%; in [13], 31.1%; in [14], 21.8%; in [15], 22%; in [16], -51.2% (active).

Turning to `COc1cc(-c2nn(-c3ccc(NC(=O)c4cc(Cl)cc(Cl)c4)cc3)cc2-c2ccncc2)ccc1Cl`, the growth was 14.6% in [1]; 96.9% in assay [3]; 95.7% in assay [18]; 100% in assay [4]; 111% in assay [5]; 116% in assay [6]. Moreover, the growth was 81% in assay [7]; 84.2% in [9]; 79.8% in [10]; 84.1% in assay [11]; 77.2% in assay [12]; 78% in assay [13]. For the same compound, the growth in assay [14] is 64.9%; in assay [15], 62.2%; in assay [16], 38.7%.

On to `O=C(NC(=S)NNC(=S)NNc1ccccc1)c1ccccc1`, for which the growth in [2] was 19.8%; in assay [3], 20.9%; in assay [18], 59.7%; in [4], 84.8%; in [5], 89.9%; in [6], 33.4%. For the same compound, the growth is 71.6% in assay [7]; 15.2% in assay [8]; 75.4% in assay [9]; 18.4% in assay [10]; 49.5% in assay [17]; 4.94% (active) in assay [11]. The growth is 24.4% in assay [12]; 8.12% (active) in assay [13]; 24.3% in assay [14]; 50.7% in [15]; 59% in assay [16].

Regarding `NCCCOc1cc(Cl)ccc1NC(=O)c1cc2ccccc2cc1OCCCN`, the growth in assay [1] is -38.9% (active); in assay [2], -43.9% (active); in [3], -73.3% (active); in assay [4], -70.6% (active); in assay [5], -42.4% (active); in assay [6], -43.5% (active). Moreover, the growth in assay [7] is -86.9% (active); in assay [8] it was -56.4% (active); in assay [9] it was 57.2%; in assay [10] it was -70.5% (active); in assay [11], -68.5% (active); in assay [12], -92% (active). For the same compound, the growth in assay [13] is -93.9% (active); in assay [14], -97.3% (active); in [16], -94.9% (active).

Consider `O=C1CSC(c2ccccc2Cl)N1c1nnc(-c2ccncc2)o1` (configuration not stated), for which the growth is 96% in [1]; 86% in assay [2]; 103% in [3]; 97.8% in [4]; 89% in assay [6]; 108% in [7]. The growth in [8] was 109%; in assay [9] it was 92.3%; in assay [17], 116%; in assay [11], 99.6%; in assay [12], 99.6%; in assay [14], 85.5%. Besides, the growth in assay [15] is 97.9%; in [16], 105%.
